From PubChem BioAssay AID1259418 (Broad Institute, 2018) come the findings set out here.

The campaign covered roughly 3,400 compounds. About 840 (25%) were called active. Roughly 11% stayed inconclusive and do not appear here.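 The calls were made as follows: active = fitted half-maximal concentration of signal decrease at or below twice the sample's top tested concentration; inconclusive = flat curve between -70 and -30 percent, or poor fit; inactive = flat within 30 percent, signal rise, or potency above limit.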 These entries were drawn from the full list. Results with a measured potency or affinity are listed apart.

The nature of the experiment: T. gondii growth inhibition with IFN-gamma, dose response, cell-based, ME49Luc, HeLa, luciferase, 72 h (AID 1259418). The settings on record: T. gondii ME49Luc in IFN-y HeLa, hits give low values, -100% = high-dose IFN-γ control wells; at 19.5 µM unless noted.
In the case of `Cc1cc(C)c2c(=O)n(Cc3nc(-c4ccccc4Cl)oc3C)c(=O)n(-c3ccccc3)c2n1`, the max activity was -23.7% [at 10 µM] (inactive). Turning to `Cc1ccc(-c2coc(-c3ccc(NC(=O)Nc4cccc(F)c4)cc3)n2)cc1`, the max activity is -17.7% [at 0.35 µM] (inactive).

In the case of `Cc1ccc(S(=O)(=O)Nc2ccc(-c3nc(-c4ccc(C)c(C)c4)co3)cc2)cc1`, the max activity was 33.8% [at 10 µM] (inactive). For `Cc1oc(-c2cccc(Cl)c2)nc1Cn1nnc(-c2nc(-c3cccnc3)no2)c1C` the value was 8.12% [at 10 µM] (inactive).

Turning to `C/C=C/c1ccc(C2[C@H]3CNC[C@@H]2N3Cc2cc(F)ccc2F)cc1` (some centres undefined), the max activity was 24.5% [at 10 µM] (inactive). To `COCCCN=C(Nc1ccc(C(=O)O)cc1)N1CCN(c2ncnc3ccccc23)CC1` belongs 14.9% (inactive); to `Cc1ccc(-n2ncc3c(NCCCN4CCCC4=O)ncnc32)c(C)c1`, 50% (inactive); to `Cc1cccc(-n2ncc3c(NCCc4ccccc4)ncnc32)c1`, -21.4% [at 0.35 µM] (inactive). For `CCc1ccccc1Nc1ncnc2c1cnn2-c1cccc(C)c1` the value was 24.1% [at 10 µM] (inactive); for `C=CCNc1ncnc2c1cnn2-c1ccc(C)cc1C`, 27.6% [at 5 µM] (inactive). To `COc1ccc(CCNc2ncnc3c2cnn3-c2cccc(C)c2)cc1OC` belongs 11.8% [at 1.35 µM] (inactive); to `Cc1cccc(-n2ncc3c(NCCCn4ccnc4)ncnc32)c1`, 38.7% [at 5 µM] (inactive). For `Clc1ccc(-n2ncc3c(NCCc4ccccc4)ncnc32)cc1`, the max activity was 36% (inactive). As for `Clc1cccc(CNc2ncnc3c2cnn3-c2ccccc2)c1`, the max activity is 95.5% [at 10 µM] (inactive). To `Cc1cccc(Nc2ncnc3c2cnn3-c2ccc(C)cc2C)c1` belongs -13.4% [at 10 µM] (inactive); to `COC(=O)CC(=O)Nc1ccc(-c2nc(-c3ccccc3)co2)cc1`, 102% (inactive); to `COc1ccc(NC(=O)Nc2ccc(-c3nc(-c4ccccc4)co3)cc2)cc1Cl`, 10% (inactive).

Turning to `NC(=O)CN1CCOCCOCCN(CC(N)=O)CCOCC1`, the max activity is 36.3% [at 10 µM] (inactive).

For the compound `COc1ccc(-c2nc3c(s2)CN(C(=O)Nc2ccccc2C)CC3)cc1OC`, the max activity was -11.5% [at 0.35 µM] (inactive). For the compound `C/C=C/c1ccc(C2[C@H]3CNC[C@@H]2N3Cc2ccc3c(c2)OCO3)cc1` (some centres undefined), the max activity was 24% (inactive). For `Cc1ccc(S(=O)(=O)N2[C@@H]3CNC[C@H]2C3c2ccc(/C=C/c3ccccc3)cc2)cc1` (some centres undefined), the max activity is 32.9% [at 10 µM] (inactive). For `O=C(CCC1Nc2c3ccccc3nc(=S)n2C1=O)NC1CC1` (centres undefined) the value was -17.9% [at 1.35 µM] (inactive); for `COc1cccc(-c2ccc(C3[C@H]4CNC[C@@H]3N4C(=O)NC3CCCCC3)cc2)c1` (some centres undefined), 32.8% [at 10 µM] (inactive); for `C/C=C/c1ccc([C@H]2[C@@H](C#N)N(C(=O)NC3CCCCC3)[C@H]2CO)cc1`, -14% [at 2.35 µM] (inactive). For `COc1ccc(N2CCN(c3nc(-c4ccc(Cl)cc4)nc4ccccc34)CC2)cc1` the value was 25.6% (inactive); for `CCOC(=O)C1CCN(C(=O)c2ccc(-c3csc(CC)n3)cc2)CC1`, 201% [at 10 µM] (inactive). Consider `COc1cccc(-c2ccc(C3[C@H]4CNC[C@@H]3N4CC3CCCCC3)cc2)c1` (some centres undefined), for which the max activity was 25.6% [at 10 µM] (inactive). For `CCOc1ccc(-c2nc3c(s2)CN(S(=O)(=O)Cc2ccccc2)CC3)cc1`, the max activity was -19.9% [at 0.16 µM] (inactive). Turning to `COc1ccccc1-c1ccc(C2[C@H]3CNC[C@@H]2N3S(=O)(=O)c2ccc(F)cc2)cc1` (some centres undefined), the max activity was 43.5% (inactive). For `C/C=C/c1ccc(C2[C@H]3CNC[C@@H]2N3S(=O)(=O)c2ccccc2C)cc1` (some centres undefined) the value was 50.4% (inactive); for `N#Cc1ccc(-c2ccc(C3[C@@H]4CN(S(=O)(=O)c5ccc(F)cc5)C[C@H]3N4)cc2)cc1` (some centres undefined), 13.9% (inactive); for `Cn1cnc(S(=O)(=O)N2C[C@@H]3N[C@H](C2)C3c2ccc(-c3ccccc3F)cc2)c1` (some centres undefined), 25.3% [at 10 µM] (inactive).

In the case of `NC(=O)C1(N2CCCCC2)CCN(c2ncc(NC(=O)c3ccc(Cl)cc3)cc2C(=O)O)CC1`, the max activity is -11.3% [at 10 µM] (inactive). For `Cc1ccc(-c2nc(CSc3nc4c(c(=O)[nH]3)CN(C(C)C)CC4)c(C)o2)cc1` the value was -15.7% (inactive). To `Cc1ccc(C)c(-c2coc(-c3ccc(NC(=O)Nc4ccc(F)cc4F)cc3)n2)c1` belongs -11.8% [at 2.6 µM] (inactive); to `COc1ccc(CNC(=O)CC2Nc3c4ccccc4nc(=S)n3C2=O)cc1` (centres undefined), 22.9% [at 0.16 µM] (inactive).

Consider `CCc1ccc(-c2noc(-c3nnn(Cc4nc(-c5ccc(OC)cc5)oc4C)c3C)n2)cc1`, for which the max activity was -11.2% [at 1.35 µM] (inactive). On to `CCc1nc(OCC(=O)Nc2c(C)cccc2C)c2ccccc2n1`, for which the max activity is 19.2% [at 0.35 µM] (inactive).

As for `Cc1ccc(C2=NC3(CCN(CC(=O)Nc4cccc(C)c4)CC3)NC2=O)cc1`, the max activity is -9.18% [at 5 µM] (inactive). To `CCOc1cccc(-c2noc(-c3nnn(Cc4nc(-c5ccccc5OC)oc4C)c3C)n2)c1` belongs 5.65% [at 0.35 µM] (inactive); to `CCOC(=O)c1nn(Cc2ccccc2)c2c1CN(C(=O)CN1CC(c3ccccc3)CC1=O)CC2` (centres undefined), -5.83% [at 0.038 µM] (inactive). To `Cc1ccc2c(c1C)-n1cccc1C1(CCN(C(=O)COc3ccccc3)CC1)N2` belongs -7.11% [at 2.6 µM] (inactive); to `Nc1ccc(S(=O)(=O)NC(=O)c2ccccc2)cc1`, -6.84% [at 5 µM] (inactive); to `COc1cccc(CN2CCc3nc(SCc4nc(-c5ccc(C)cc5)oc4C)[nH]c(=O)c3C2)c1`, 42.8% (inactive). To `Cc1ccc(-c2coc(-c3ccc(NC(=O)C(C)(C)C)cc3)n2)c(C)c1` belongs 40.9% (inactive); to `CCc1ccccc1NC(=O)CN1CCC2(CC1)N=C(c1ccc(F)cc1)C(=O)N2`, -11.7% [at 0.35 µM] (inactive); to `CCc1nc(OCC(=O)NCc2ccc(C)cc2)c2ccccc2n1`, 13.9% (inactive). Consider `CCc1nc(OCC(=O)Nc2ccc(C)cc2Cl)c2ccccc2n1`, for which the max activity is 18.6% [at 0.68 µM] (inactive). To `CCc1nc(OCC(=O)NCc2ccc(F)cc2)c2ccccc2n1` belongs -17.9% [at 0.68 µM] (inactive); to `CCc1nc(OCC(=O)Nc2ccc(C)cc2)c2ccccc2n1`, 32.4% (inactive); to `Cc1nc(OCC(=O)Nc2ccc(C)c(F)c2)c2ccccc2n1`, 21.5% [at 10 µM] (inactive). For `CCc1nc(OCC(=O)Nc2ccc(C)c(C)c2)c2ccccc2n1` the value was 17.1% [at 0.35 µM] (inactive); for `CCc1nc(OCC(=O)Nc2cc(Cl)ccc2Cl)c2ccccc2n1`, 24.4% [at 2.6 µM] (inactive). In the case of `CCc1ccc(NC(=O)COc2nc(CC)nc3ccccc23)cc1`, the max activity was -19.6% [at 1.35 µM] (inactive).
